In PubChem BioAssay (NCATS):
Several values for one entry are separate records, joined by “and”; a condition that tells them apart may be missing. Equal entries are not always repeated. Results filed as inconclusive are left out. A number with no mark means an inactive call. Activity calls are given as the source filed them. Calls come from the whole dose curve; as a rule, active = well fitted inhibition curve with a large enough effect; inconclusive = small, poorly fitted or top-dose-only effect; inactive = flat fitted curve, though single readings scatter.

These molecules were tested on PC15 (assay: qHTS profiling for inhibitors of Plasmodium falciparum proliferation (AID 504749;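 for activity, negative = inhibition: 0% = DMSO vehicle and full inhibition = artemisinin control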)). Details: P. falciparum in erythrocytes, SYBR Green DNA, 72 h; series mostly up to 28.7 µM; activity, negative = inhibition: at the top concentration.
Summary of the method: (§1)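 Infected RBCs, 0.3% parasitemia/2.5% Hct final; cpd 72 h, 37 C, 5% CO2; lysis buffer with saponin/triton/SYBR Green I, o/n RT dark; FI 485/535; norm. to artemisinin (0.29 uM) and DMSO.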
Note: nearly all actives have a fitted effect of over 60% in size.
Potency is the fitted concentration of half-maximal effect.

| Compound | Potency | activity, negative = inhibition [%] |
| --- | --- | --- |
| CCC1=C[C@@H]2CN(C1)Cc1c([nH]c3ccccc13)[C@@](C(=O)OC)(c1cc3c(cc1OC)N(C)[C@@H]1[C@@](O)(C(=O)OC)[C@H](OC(C)=O)[C@]4(CC)C=CCN5CC[C@]31[C@@H]54)C2 | 7080 nM (active) |  |
| COC(=O)C[C@](O)(CCCC(C)(C)O)C(=O)O[C@@H]1C(OC)=C[C@]23CCCN2CCc2cc4c(cc2[C@H]13)OCO4 | 31.6 nM (active) |  |
| O=c1[nH]c(=O)n(C2CCCO2)cc1F (stereo unspecified) |  | 9.99 |

What follows are molecules tested on PC26 in the same assay as above. Details: P. falciparum in erythrocytes, SYBR Green DNA, 72 h; series mostly up to 28.7 µM; activity, negative = inhibition: at the top concentration.
Summary of the method: as §1

| Compound | Potency | activity, negative = inhibition [%] |
| --- | --- | --- |
| CCC1=C[C@@H]2CN(C1)Cc1c([nH]c3ccccc13)[C@@](C(=O)OC)(c1cc3c(cc1OC)N(C)[C@@H]1[C@@](O)(C(=O)OC)[C@H](OC(C)=O)[C@]4(CC)C=CCN5CC[C@]31[C@@H]54)C2 | 3380 nM (active) |  |
| COC(=O)C[C@](O)(CCCC(C)(C)O)C(=O)O[C@@H]1C(OC)=C[C@]23CCCN2CCc2cc4c(cc2[C@H]13)OCO4 | 19 nM (active) |  |
| O=c1[nH]c(=O)n(C2CCCO2)cc1F (stereo unspecified) |  | 2.65 |

The molecules below were run on SC27B in the same assay as above. Details: P. falciparum in erythrocytes, SYBR Green DNA, 72 h; series mostly up to 28.7 µM; activity, negative = inhibition: at the top concentration.
Summary of the method: as §1

| Compound | Potency | activity, negative = inhibition [%] |
| --- | --- | --- |
| CCC1=C[C@@H]2CN(C1)Cc1c([nH]c3ccccc13)[C@@](C(=O)OC)(c1cc3c(cc1OC)N(C)[C@@H]1[C@@](O)(C(=O)OC)[C@H](OC(C)=O)[C@]4(CC)C=CCN5CC[C@]31[C@@H]54)C2 | 2240 nM (active) |  |
| COC(=O)C[C@](O)(CCCC(C)(C)O)C(=O)O[C@@H]1C(OC)=C[C@]23CCCN2CCc2cc4c(cc2[C@H]13)OCO4 | 28.2 nM (active) |  |
| O=c1[nH]c(=O)n(C2CCCO2)cc1F (stereo unspecified) |  | 6.83 |

The molecules below were run on TAB109 in the same assay as above. Details: P. falciparum in erythrocytes, SYBR Green DNA, 72 h; series mostly up to 28.7 µM; activity, negative = inhibition: at the top concentration.
Summary of the method: as §1

| Compound | Potency | activity, negative = inhibition [%] |
| --- | --- | --- |
| CCC1=C[C@@H]2CN(C1)Cc1c([nH]c3ccccc13)[C@@](C(=O)OC)(c1cc3c(cc1OC)N(C)[C@@H]1[C@@](O)(C(=O)OC)[C@H](OC(C)=O)[C@]4(CC)C=CCN5CC[C@]31[C@@H]54)C2 | 2240 nM (active) |  |
| COC(=O)C[C@](O)(CCCC(C)(C)O)C(=O)O[C@@H]1C(OC)=C[C@]23CCCN2CCc2cc4c(cc2[C@H]13)OCO4 | 25.1 nM (active) |  |
| O=c1[nH]c(=O)n(C2CCCO2)cc1F (stereo unspecified) |  | 4.35 |

What follows are molecules tested on TAB113 in the same assay as above. Details: P. falciparum in erythrocytes, SYBR Green DNA, 72 h; series mostly up to 28.7 µM; activity, negative = inhibition: at the top concentration.
Summary of the method: as §1

| Compound | Potency | activity, negative = inhibition [%] |
| --- | --- | --- |
| CCC1=C[C@@H]2CN(C1)Cc1c([nH]c3ccccc13)[C@@](C(=O)OC)(c1cc3c(cc1OC)N(C)[C@@H]1[C@@](O)(C(=O)OC)[C@H](OC(C)=O)[C@]4(CC)C=CCN5CC[C@]31[C@@H]54)C2 | 1580 nM (active) |  |
| COC(=O)C[C@](O)(CCCC(C)(C)O)C(=O)O[C@@H]1C(OC)=C[C@]23CCCN2CCc2cc4c(cc2[C@H]13)OCO4 | 15.8 nM (active) |  |
| O=c1[nH]c(=O)n(C2CCCO2)cc1F (stereo unspecified) |  | 6.96 |

What follows are molecules tested on TAB165 in the same assay as above. Details: P. falciparum in erythrocytes, SYBR Green DNA, 72 h; series mostly up to 28.7 µM; activity, negative = inhibition: at the top concentration.
Summary of the method: as §1

| Compound | Potency | activity, negative = inhibition [%] |
| --- | --- | --- |
| CCC1=C[C@@H]2CN(C1)Cc1c([nH]c3ccccc13)[C@@](C(=O)OC)(c1cc3c(cc1OC)N(C)[C@@H]1[C@@](O)(C(=O)OC)[C@H](OC(C)=O)[C@]4(CC)C=CCN5CC[C@]31[C@@H]54)C2 | 2510 nM (active) |  |
| COC(=O)C[C@](O)(CCCC(C)(C)O)C(=O)O[C@@H]1C(OC)=C[C@]23CCCN2CCc2cc4c(cc2[C@H]13)OCO4 | 100 nM (active) |  |
| O=c1[nH]c(=O)n(C2CCCO2)cc1F (stereo unspecified) |  | 13.7 |

What follows are molecules tested on W2 in the same assay as above. Details: P. falciparum in erythrocytes, SYBR Green DNA, 72 h; series mostly up to 28.7 µM; activity, negative = inhibition: at the top concentration.
Summary of the method: as §1

| Compound | Potency | activity, negative = inhibition [%] |
| --- | --- | --- |
| CCC1=C[C@@H]2CN(C1)Cc1c([nH]c3ccccc13)[C@@](C(=O)OC)(c1cc3c(cc1OC)N(C)[C@@H]1[C@@](O)(C(=O)OC)[C@H](OC(C)=O)[C@]4(CC)C=CCN5CC[C@]31[C@@H]54)C2 | 190 nM (active) |  |
| COC(=O)C[C@](O)(CCCC(C)(C)O)C(=O)O[C@@H]1C(OC)=C[C@]23CCCN2CCc2cc4c(cc2[C@H]13)OCO4 | 30.1 nM (active) |  |
| O=c1[nH]c(=O)n(C2CCCO2)cc1F (stereo unspecified) |  | 16.9 |

What follows are molecules tested on CRL-7250 (assay: Cytotoxic Profiling of Annotated Libraries Using Quantitative High-Throughput Screening (AID 1296008; for max response: % is set by controls: 0 for no effect and ±100 for the full control effect)). Details: Five cell lines viability, CellTiter-Glo ATP luminescence, 48-72 h; max response: active compounds read low.
Summary of the method: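 Cytotoxicity was measured as CellTiter-Glo ATP luminescence, read after 10 min at room temperature. Compound treatment of the cells lasted 48 or 72 hr at 37 degrees Celsius in a qHTS format.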

| Compound | Potency | max response | outcome |
| --- | --- | --- | --- |
| COc1cccc2c(NCc3ccccc3)nc(-n3c(N)nc4ccccc43)nc12 | 8.33 µM (active) |  |  |
| COC(=O)[C@]12CCC(C)(C)C[C@@H]1[C@@H]1C(=O)C=C3[C@@]4(C)C=C(C#N)C(=O)C(C)(C)[C@@H]4CC[C@@]3(C)[C@]1(C)CC2 | 4.69 µM (active) |  |  |
| OCc1ccc(-c2ccc(-c3ccc(CO)s3)o2)s1 |  | -8.37% |  |
| CCCCCCCCCC(=O)N[C@@H](Cc1c[nH]c2ccccc12)C(=O)N[C@H](CC(N)=O)C(=O)N[C@@H](CC(=O)O)C(=O)N[C@@H]1C(=O)NCC(=O)N[C@@H](CCCN)C(=O)N[C@@H](CC(=O)O)C(=O)N[C@H](C)C(=O)N[C@@H](CC(=O)O)C(=O)NCC(=O)N[C@H](CO)C(=O)N[C@@H]([C@@H](C)CC(=O)O)C(=O)N[C@@H](CC(=O)c2ccccc2N)C(=O)O[C@@H]1C |  |  | inactive |
| COc1c(OCCCN2CCOCC2)ccc2c3n(c(=NC(=O)c4cnc(N)nc4)nc12)CCN3 | 2.29 µM (active) |  |  |
| CC(C)(O)c1cc2nc(-c3cnc(N)nc3)nc(N3CCOCC3)c2s1 | 148 nM (active) and 731 nM (active) |  |  |
| CCC1=C[C@@H]2CN(C1)Cc1c([nH]c3ccccc13)[C@@](C(=O)OC)(c1cc3c(cc1OC)N(C)[C@@H]1[C@@](O)(C(=O)OC)[C@H](OC(C)=O)[C@]4(CC)C=CCN5CC[C@]31[C@@H]54)C2 | 0.0469 µM (active) |  |  |
| Nc1ccc(C(=O)c2cc3c(ccc4ccccc43)[nH]2)cc1 |  | -31% |  |
| c1cc(-c2cnn3cc(-c4ccc(OCCN5CCCCC5)cc4)cnc23)ccn1 | 6.62 µM (active) |  |  |
| CC(C)=CCCC(C)=CCCC(C)=CCSc1ccccc1C(=O)O | 0.148 µM (active) |  |  |
| O=C(O)c1ccc2c(c1)nc(Nc1cccc(Cl)c1)c1ccncc12 | 14.6 µM (active) |  |  |
| Cc1cc(C(=O)N2CCN(c3cccc(Cl)c3)CC2)n(-c2ccccc2)n1 | 4.69 µM (active) and 5.8 µM (active) |  |  |
| COC(=O)C[C@](O)(CCCC(C)(C)O)C(=O)O[C@@H]1C(OC)=C[C@]23CCCN2CCc2cc4c(cc2[C@H]13)OCO4 |  | 3.78% |  |
| CN1CCN(c2cc(C(=O)Nc3ccc4c(c3)-c3c(c(C(N)=O)nn3-c3ccc(F)cc3)CC4)c(Cl)cn2)CC1 |  | -32.2% |  |
| Cc1[nH]c2ccccc2c1CCNCc1ccc(C=CC(=O)NO)cc1 | 1.05 µM (active) |  |  |
| CC(C)C[C@H](NC(=O)CNC(=O)c1cc(Cl)ccc1Cl)B(O)O | 1.48 µM (active) |  |  |
| O=C(c1ccc(Nc2nccc(-c3cc4ccccc4s3)n2)cc1)N1CCC(N2CCCC2)CC1 | 14.8 µM (active) |  |  |
| Cc1cn2c(-c3cn[nH]c3)cnc2c(Nc2ccc(C(=O)N3CCNCC3)cc2F)n1 | 6.51 µM (active) |  |  |
| O=C(Nc1ncc(-c2cc(C(F)F)nn2-c2c(Cl)cccc2Cl)s1)C1CC1 | 1.48 µM (active) and 3.66 µM (active) |  |  |
| O=c1[nH]c(=O)n(C2CCCO2)cc1F (stereo unspecified) |  |  | inactive |

| Compound | Potency | max response | outcome |
| --- | --- | --- | --- |
| O=C(O)C1(Cc2cccc(Nc3nccs3)n2)CCC(Oc2cccc(Cl)c2F)CC1 (stereo unspecified) |  | -5.96% and -3.26% |  |
| O=C(O)[C@H](Cc1c[nH]c2ccccc12)N1C(=O)c2ccccc2C1=O |  |  | inactive |
| CN(C)CCCN=c1c2ccccc2n(C)c2[nH]c(=O)n(C)c(=O)c12 | 11.8 µM (active) |  |  |
| CCN(CC)CCNC(=O)c1ccc2nc(-c3ccccc3)c(-c3ccc(CN4CCC(n5c(=O)[nH]c6ccccc65)CC4)cc3)nc2c1 | 9.35 µM (active) |  |  |
| COc1cc2c(NC3CCN(C(C)C)CC3)nc(C3CCCCC3)nc2cc1OCCCN1CCCC1 | 8.33 µM (active) and 4.11 µM (active) |  |  |
| O=C(NC1CCNCC1)c1[nH]ncc1NC(=O)c1c(Cl)cccc1Cl | 0.332 µM (active) |  |  |
| COc1cc(C)c(Sc2cnc(NC(=O)c3ccc(CNC(C)C(C)C)cc3)s2)cc1C(=O)N1CCN(C(C)=O)CC1 (stereo unspecified) | 23.5 µM (active) |  |  |
| CS(=O)(=O)N1CCN(Cc2cc3nc(-c4cccc5[nH]ncc45)nc(N4CCOCC4)c3s2)CC1 | 1.05 µM (active) and 1.64 µM (active) |  |  |
| Cc1cccc(C=NNc2cc(N3CCOCC3)nc(OCCc3ccccn3)n2)c1 |  | -4.72% |  |
| N#CCNC(=O)c1ccc(-c2ccnc(Nc3ccc(N4CCOCC4)cc3)n2)cc1 | 7.43 µM (active) and 6.51 µM (active) |  |  |
| C[C@@]12O[C@@H](C[C@]1(O)CO)n1c3ccccc3c3c4c(c5c6ccccc6n2c5c31)CNC4=O | 0.0833 µM (active) |  |  |
| Cn1c2ccccc2c2c3c(c4c5ccccc5n(CCC#N)c4c21)CNC3=O | 14.6 µM (active) |  |  |
| Cn1cc(-c2ccncc2)c(-c2ccc(OCc3ccc4ccccc4n3)cc2)n1 | 2.64 µM (active) |  |  |
| NC(=O)c1cccc2cn(-c3ccc([C@@H]4CCCNC4)cc3)nc12 |  | -21.5% and 4.62% |  |
| Nc1ccccc1NC(=O)c1ccc(CNc2nccc(-c3cccnc3)n2)cc1 | 4.18 µM (active) and 5.17 µM (active) |  |  |
| CC(C)(C)c1cc(NC(=O)Nc2ccc(-c3cn4c(n3)sc3cc(OCCN5CCOCC5)ccc34)cc2)no1 |  | -10.2% and -19.2% |  |
| CN1CCC(CNc2ccc3ncc(-c4cccc(OC(F)(F)F)c4)n3n2)CC1 | 4.69 µM (active) |  |  |
| CC(C)c1cc(-c2n[nH]c(=O)n2-c2ccc3c(ccn3C)c2)c(O)cc1O | 148 nM (active) and 103 nM (active) |  |  |
| CCN1CCN(CC(=O)Nc2ccc(-c3cccc4c(=O)cc(N5CCOCC5)oc34)c3sc4ccccc4c23)CC1 | 2.35 µM (active) |  |  |
| CC1(C)OC2=C(C(=O)c3ccccc3C2=O)[C@H](NCc2ccccc2)[C@H]1O | 16.6 µM (active) |  |  |
